Reference: PubChem BioAssay
Calls of active or inactive are those of the source. Unless noted, how the calls were made is not given here.

What was measured:
[1] = test system: Wnt5a (protein binding on small-molecule microarray); assay: small molecules binding Wnt5a protein – biophysical, small-molecule microarray, 635/667 nm fluorescence, primary screen (AID 1142); conditions: 635 nm fluorescence, higher = more signal;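 further: fluorescence read at 667 nm with signal to noise per printed feature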
[2] = ATP-based viability of Huh7 replicon cells – cell-based, CellTiter-Glo luminescence, basal, 48 h, cytotoxicity control for HCV replication inhibitor project, primary screen (AID 1143); conditions: higher = more signal, called active from +8 up or from −8 down;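 further: Huh7 hepatoma cells carrying a hepatitis C replication reporter with no stimulus; test concentration not given here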
[3] = Pseudomonas biofilm growth suppression – PAO1 strain, BacTiter-Glo luminescence, LB-PBS, primary screen (AID 1144); conditions: P. aeruginosa PAO1 biofilm, 12 h, higher = more signal
[4] = basal CRE-LacZ reporter activity in PC12 – cell-based, unstimulated, primary screen (AID 1145); conditions: no forskolin, luminescence, 4.5 h, higher = more signal, called active from +8 up or from −8 down
[5] = forskolin-driven CRE-LacZ activity in PC12 – cell-based, CRE-LacZ reporter, forskolin-stimulated, primary screen (AID 1146); conditions: luminescence, 4.5 h, higher = more signal, called active from +8 up or from −8 down;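 further: PC12 cells with 6xCRE LacZ reporter stimulated by forskolin 10 µM; beta-galactosidase reporter signal reflecting CREB driven transcription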
[6] = target: Streptavidin (Streptomyces avidinii) (UniProt P22629); assay: compounds binding control protein streptavidin – biophysical, small-molecule microarray, 635/667 nm fluorescence, artefact control for SMM compound annotation, primary screen (AID 1147); conditions: higher = more signal;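 further: signal reflects streptavidin binding to arrayed compounds as a control protein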
Chain of Streptavidin (Streptomyces avidinii) (P22629 whole entry, looked up): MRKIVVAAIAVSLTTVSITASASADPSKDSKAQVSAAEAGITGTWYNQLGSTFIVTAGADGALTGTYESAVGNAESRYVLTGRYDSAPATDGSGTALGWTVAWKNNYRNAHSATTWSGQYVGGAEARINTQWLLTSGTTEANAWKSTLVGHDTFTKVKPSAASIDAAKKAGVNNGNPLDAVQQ

[7] = probe aInhba binding on compound microarray – biochemical, small-molecule microarray, 635/667 nm fluorescence, primary screen (AID 1148); conditions: higher = more signal;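 further: score merges 667nm spot fluorescence with signal-to-noise for antibody binding to printed compounds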
Torsin-1A (Homo sapiens) [8] = target: Torsin-1A (Homo sapiens) (UniProt O14656); assay: TOR1A wild-type binding on microarray – cell lysate, small-molecule microarray, lysate, 635/667 nm, primary screen (AID 1149); conditions: COS7 hTOR1A-WT lysate, 635 nm fluorescence, higher = more signal
Chain of Torsin-1A (Homo sapiens) (O14656 whole entry, looked up): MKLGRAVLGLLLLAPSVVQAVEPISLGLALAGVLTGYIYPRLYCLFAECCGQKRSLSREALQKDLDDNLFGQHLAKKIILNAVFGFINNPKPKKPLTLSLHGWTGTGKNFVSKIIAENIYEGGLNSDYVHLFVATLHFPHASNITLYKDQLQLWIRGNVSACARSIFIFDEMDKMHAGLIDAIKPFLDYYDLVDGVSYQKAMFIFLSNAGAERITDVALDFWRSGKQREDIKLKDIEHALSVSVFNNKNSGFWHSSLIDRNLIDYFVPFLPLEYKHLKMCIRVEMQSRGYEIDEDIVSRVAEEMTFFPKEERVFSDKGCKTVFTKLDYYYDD

Torsin-1A (Homo sapiens) [9] = target: Torsin-1A (Homo sapiens) (UniProt O14656); assay: torsin A mutant lysate binding on microarrays – cell lysate, small-molecule microarray, COS7 lysate, 635/667 nm fluorescence, primary screen (AID 1150); conditions: COS7 hTOR1A mutant lysate, 635 nm fluorescence, higher = more signal;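 further: score pools 667 nm emission and signal to noise measuring lysate protein binding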
[10] = test system: Sonic hedgehog protein (Shh); assay: Sonic hedgehog microarray binding compounds – biochemical, small-molecule microarray, 635/667 nm fluorescence, primary screen (AID 1151); conditions: 635 nm fluorescence, higher = more signal;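 further: Shh protein binding to compounds spotted on small-molecule microarray slides; score combines spot fluorescence intensity with signal-to-noise across triplicate slides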
[11] = optical density shifts of acrAB sulA E. coli – strain DRC41, OD650, 48 h, E. coli filamentation inducer project, primary screen (AID 1152); conditions: higher = more signal, called active from +8 up or from −8 down;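 further: E. coli MC1000 strain DRC41 lacking acrAB efflux pump and sulA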
[12] = probe aLefty1 binding on compound microarray – biochemical, small-molecule microarray, 635/667 nm fluorescence, primary screen (AID 1153); conditions: higher = more signal;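 further: score merges spot fluorescence with signal-to-noise ratio from the scanned slide images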
[13] = plasmodial surface anion channel blockers, osmotic lysis – cell-based, P. falciparum Indochina, OD700, 1 h, primary screen (AID 1154); conditions: P. falciparum Indochina infected RBC osmotic lysis, higher = more signal, called active from +8 up or from −8 down
[14] = plasmodial surface anion channel blockers, osmotic lysis – cell-based, P. falciparum Indochina, OD700, 2 h, primary screen (AID 1155);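 further: lysis reports solute entry through the parasite surface anion channel PSAC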; conditions: P. falciparum Indochina infected erythrocytes, higher = more signal, called active from +8 up or from −8 down
[15] = changes in parasitized red cell lysis, either direction – P. falciparum Indochina, OD700, 3 h, PSAC antagonist project, primary screen (AID 1156); conditions: P. falciparum-infected erythrocytes, osmotic lysis, higher = more signal, called active from +8 up or from −8 down
[16] = plasmodial surface anion channel blockers, osmotic lysis – cell-based, P. falciparum Indochina, OD700, 18 h, primary screen (AID 1157); conditions: P. falciparum Indochina infected erythrocytes, osmotic lysis OD700, 18 h; higher = more signal, called active from +8 up or from −8 down
[17] = S6 kinase pathway phospho-S6 level changes – cell-based, A549, cytoblot, luminescence, serum-stimulated, primary screen (AID 1158); conditions: 5 h, higher = more signal;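 further: serum-stimulated A549 lung adenocarcinoma cells; signal is phosphorylated S6 detected by cytoblot immunostaining with HRP secondary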
[18] = target: NADPH oxidase 2 (Homo sapiens) (UniProt P04839); assay: compounds shifting NOX2 Amplex Red fluorescence – cell-based, HEK293-NOX2, PMA-stimulated, NOX inhibitor project, primary screen (AID 1159); conditions: 45 min, higher = more signal, called active from +8 up or from −8 down; further: test concentration not given here
Chain of NADPH oxidase 2 (Homo sapiens) (P04839 whole entry, looked up): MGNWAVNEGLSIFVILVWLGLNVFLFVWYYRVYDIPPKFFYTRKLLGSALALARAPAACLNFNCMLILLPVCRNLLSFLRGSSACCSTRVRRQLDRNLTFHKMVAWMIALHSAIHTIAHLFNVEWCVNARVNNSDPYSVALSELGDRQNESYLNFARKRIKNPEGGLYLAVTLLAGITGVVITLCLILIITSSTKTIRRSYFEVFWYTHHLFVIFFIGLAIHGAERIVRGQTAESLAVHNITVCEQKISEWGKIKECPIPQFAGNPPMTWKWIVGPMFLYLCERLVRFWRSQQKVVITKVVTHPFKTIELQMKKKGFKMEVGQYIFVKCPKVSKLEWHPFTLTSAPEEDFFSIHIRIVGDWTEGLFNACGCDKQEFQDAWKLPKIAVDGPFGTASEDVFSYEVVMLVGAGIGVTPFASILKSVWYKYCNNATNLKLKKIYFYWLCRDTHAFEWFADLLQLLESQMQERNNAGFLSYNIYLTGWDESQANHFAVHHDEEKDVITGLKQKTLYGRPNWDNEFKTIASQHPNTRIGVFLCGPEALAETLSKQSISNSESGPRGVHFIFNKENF

[19] = target: NADPH oxidase 4 (Homo sapiens) (UniProt Q9NPH5); assay: compounds shifting NOX4 Amplex Red fluorescence – cell-based, HEK293-NOX4, tetracycline-induced, NOX inhibitor project, primary screen (AID 1160); conditions: HEK293-NOX4, Amplex Red H2O2 fluorescence, 45 min; higher = more signal, called active from +8 up or from −8 down
Chain of NADPH oxidase 4 (Homo sapiens) (Q9NPH5 whole entry, looked up): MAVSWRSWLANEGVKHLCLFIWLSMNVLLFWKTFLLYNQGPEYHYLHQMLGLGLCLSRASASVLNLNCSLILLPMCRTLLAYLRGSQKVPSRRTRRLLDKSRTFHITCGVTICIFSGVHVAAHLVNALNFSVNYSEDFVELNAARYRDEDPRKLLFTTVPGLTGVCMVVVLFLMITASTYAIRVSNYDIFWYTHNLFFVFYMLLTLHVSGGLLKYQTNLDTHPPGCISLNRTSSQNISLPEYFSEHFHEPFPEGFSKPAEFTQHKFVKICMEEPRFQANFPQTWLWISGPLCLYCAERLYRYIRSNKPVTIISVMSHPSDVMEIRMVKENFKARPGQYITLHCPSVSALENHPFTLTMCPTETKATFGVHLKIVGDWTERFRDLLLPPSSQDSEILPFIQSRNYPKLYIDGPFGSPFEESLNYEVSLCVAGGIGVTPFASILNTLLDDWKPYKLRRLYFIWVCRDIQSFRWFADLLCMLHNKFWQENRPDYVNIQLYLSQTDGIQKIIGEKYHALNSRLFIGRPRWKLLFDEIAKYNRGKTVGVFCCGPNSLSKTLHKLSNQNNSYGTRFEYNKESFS

[20] = target: NADPH oxidase 5 (Homo sapiens) (UniProt Q96PH1); assay: compounds shifting NOX5 Amplex Red fluorescence – cell-based, HEK293-NOX5, NOX inhibitor project, primary screen (AID 1161); conditions: HEK293-NOX5, ionomycin, 45 min, higher = more signal
Chain of NADPH oxidase 5 (Homo sapiens) (Q96PH1 whole entry, looked up): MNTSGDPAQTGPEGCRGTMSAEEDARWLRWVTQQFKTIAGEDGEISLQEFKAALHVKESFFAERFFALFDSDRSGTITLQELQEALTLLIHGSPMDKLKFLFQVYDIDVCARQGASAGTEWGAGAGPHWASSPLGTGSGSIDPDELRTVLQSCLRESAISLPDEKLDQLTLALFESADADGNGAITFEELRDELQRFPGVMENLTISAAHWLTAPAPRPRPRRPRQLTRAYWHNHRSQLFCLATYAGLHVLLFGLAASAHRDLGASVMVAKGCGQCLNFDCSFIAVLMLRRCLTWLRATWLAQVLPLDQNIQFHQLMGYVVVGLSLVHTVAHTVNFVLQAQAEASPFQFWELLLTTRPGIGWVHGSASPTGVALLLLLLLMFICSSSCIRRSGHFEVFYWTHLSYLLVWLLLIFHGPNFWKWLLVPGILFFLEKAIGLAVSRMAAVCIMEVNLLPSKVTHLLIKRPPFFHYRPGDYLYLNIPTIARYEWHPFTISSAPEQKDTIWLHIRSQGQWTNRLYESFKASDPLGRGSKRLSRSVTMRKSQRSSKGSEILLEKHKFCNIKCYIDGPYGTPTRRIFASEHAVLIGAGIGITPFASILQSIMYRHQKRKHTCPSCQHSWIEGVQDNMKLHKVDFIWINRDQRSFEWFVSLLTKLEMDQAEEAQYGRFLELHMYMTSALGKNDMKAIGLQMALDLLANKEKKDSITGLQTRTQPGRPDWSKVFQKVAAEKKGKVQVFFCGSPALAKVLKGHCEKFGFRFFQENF

SMILES	composite z-score [1]	z-score [2]	z-score [3]	z-score [4]	z-score [5]	composite z-score [6]	composite z-score [7]	composite z-score (Torsin-1A (Homo sapiens) [8])	composite z-score (Torsin-1A (Homo sapiens) [9])	composite z-score [10]	z-score [11]	composite z-score [12]	z-score [13]	z-score [14]	z-score [15]	z-score [16]	z-score [17]	z-score [18]	z-score [19]	z-score [20]
CCOC(=O)C1=C[C@@H](C(C)C)N(S(=O)(=O)c2ccc(C)cc2)[C@H]1c1ccccc1F	0.197	-2.77 (inactive)	-0.0791 (inactive)	-0.527 (inactive)	-0.0445 (inactive)	1.08	0.0816	0.345	1.15	0.394	-1.02 (inactive)	0.389	0.21 (inactive)	0.668 (inactive)	-0.422 (inactive)	0.587 (inactive)	-0.851	0.173 (inactive)	-0.957 (inactive)	1.06
O=C1O[C@@H](c2ccccc2)[C@@H](c2ccccc2)N2[C@@H](c3ccccc3OCCO)[C@]3(C(=O)Nc4ccc(C#CC5(O)CCCCCC5)cc43)[C@@H](C(=O)N3CCN(c4ncccn4)CC3)[C@H]12	0.133	-2.72 (inactive)	0.703 (inactive)	0.209 (inactive)	2.96 (inactive)	0.077	0.0074	0.987	0.808	1.11	0.691 (inactive)	-0.0141	1.89 (inactive)	1.66 (inactive)	2.21 (inactive)	1.18 (inactive)	-0.451	0.814 (inactive)	0.343 (inactive)	1.93
NCCCCCCNC(=O)[C@H]1C[C@H]2C(=O)N[C@@H](Cc3ccccc3)C(=O)N2[C@H]1c1cccc(OCCO)c1	-0.0371	0.173 (inactive)	-0.687 (inactive)	-0.545 (inactive)	-0.711 (inactive)	1.09	-0.128	1.24	0.916	0.16	0.921 (inactive)	-0.141	5 (inactive)	0.944 (inactive)	2.3 (inactive)	0.472 (inactive)	-0.147	0.997 (inactive)	0.736 (inactive)	0.392
O=C(O)[C@H](Cc1ccccc1)n1cc(-c2ccccc2)nn1	0.469	0.594 (inactive)	0.192 (inactive)	1.56 (inactive)	0.219 (inactive)	0.572	-0.0494	0.0641	0.804	0.172	-0.695 (inactive)	-0.144	-0.256 (inactive)	0.216 (inactive)	-0.564 (inactive)	0.161 (inactive)	0.473	-1.58 (inactive)	0.283 (inactive)	-0.837
CC(=O)n1cc(C(O)C2C=CC3C(=O)NC(=O)C3N2Nc2ccccn2)c2ccccc21 (stereo not given)	0.109	0.713 (inactive)	-0.781 (inactive)	-0.14 (inactive)	0.593 (inactive)	0.153	0.23	0.865	0.153	0.41	-0.734 (inactive)	-0.101	0.625 (inactive)	0.827 (inactive)	-0.313 (inactive)	0.679 (inactive)	-0.612	-1.68 (inactive)	-2.41 (inactive)	-1.58
O=C1OCCC/C=C\[C@H]2OC34C=CCN(c5ccc6ccccc6c5)C(=O)[C@H]3N(CCCCCO)C(=O)[C@@H]4C12 (stereo not given in full)	-0.591	0.123 (inactive)	2.33 (inactive)	0.601 (inactive)	0.106 (inactive)	-0.773	-0.209	-2.04	-1.51	-0.0295	-0.829 (inactive)	-0.147	0.29 (inactive)	-0.0458 (inactive)	-0.455 (inactive)	-0.181 (inactive)	-0.839	0.814 (inactive)	-0.15 (inactive)	1.58
O=C1N(CCS(=O)(=O)c2ccccc2)c2ccccc2[C@@H]2OC(c3ccc(OCCCO)cc3)=N[C@]12Cc1ccccc1	-0.0372	-3.61 (inactive)	-0.157 (inactive)	1.26 (inactive)	-1.77 (inactive)	0.14	0.0091	0.422	0.208	1.95	0.0442 (inactive)	-0.081	30.9 (active)	24.6 (active)	2.85 (inactive)	6.38 (inactive)	2.01	-2.55 (inactive)	0.645 (inactive)	-1.18
O=C(O)[C@H]1C[C@H]2C(=O)N3CCC[C@H]3C(=O)N2[C@H]1c1ccc(O)cc1	-0.32	-0.44 (inactive)	-0.0598 (inactive)	-0.122 (inactive)	-0.233 (inactive)	-1.29	-0.122	0.244	0.109	0.0164	0.852 (inactive)	-0.121	1.9 (inactive)	0.0196 (inactive)	-6.59 (inactive)	0.104 (inactive)	-0.275	0.583 (inactive)	0.16 (inactive)	0.932
